Compounds without any hit were thinned out: in the full panel of roughly 83,000, 20% have a hit.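 A percent growth of 40 corresponds to 60% growth inhibition; 0 means no net growth; -100 means all cells died. Active threshold: below 10.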 A number with no mark means an inactive call. Activity calls are given as the source filed them.
The compounds below were run on MDA-MB-468 breast (assay: NCI-60 one-dose screen, 48 h (100 = growth as untreated, 0 = no growth, -100 = all killed)). Conditions: 10 µM unless noted.

Compound	growth
c1cncc(-c2csc(-c3c[nH]c4ccccc34)n2)c1	99.1%
CC(C(=O)n1cc(-c2ccccc2)c(-c2ccccc2)c1)c1ccccc1 (stereo unspecified)	104%
O=C(O)c1ccc(NC(=O)c2ccc(-c3cccc([N+](=O)[O-])c3)o2)cc1	99.8%
COc1ccc(/C=C(\C#N)c2ccc(OC)cc2)cc1	7.49% (active)
CC1=NNC(=O)C1CCC(=O)N/N=C(\C)c1ccc2ccccc2c1 (stereo unspecified)	119%
CCOC(=O)c1cc(/C(=N\O)c2cc(OC)c(OC)c(OC)c2)n2cc(C)cc(C)c12	15.8%

From PubChem BioAssay (NCI)
